# PubChem BioAssay AID463173 (ICCB-Longwood Screening Facility, Harvard Medical School, 2010)
# Hit rate of the full screen: of about 52,000 compounds, about 4,300 (8.3%) were called active. What follows is part of a selection rich in actives, with near analogues and random picks from the rest. Unmarked numbers belong to inactive results. No stated cut-off is given here; in the data, active means survival mostly below about 52% (no sharp cut-off); inactive means mostly above about 56%.
# System: DeltatarO mutant
# Experiment: growth inhibition of S. aureus wild type versus tarO mutant, primary screen, teichoic acid synthesis inhibitors, RN4220, OD600 (AID 463173)
# Settings: OD600, 18 h, hits give low values, screened at 18.75 µg/mL (by protocol)
row,Compound,survival
1,CCOC(=O)c1ccc(CN(Cc2ccc(C)cc2)S(=O)(=O)c2ccc(NC(C)=O)cc2)cc1,73%
2,Cc1ccc(NC(=O)Cn2c(=O)oc3cc(S(=O)(=O)N4CCCCCC4)ccc32)cc1Cl,93%
3,Cc1ccc2[nH]c(C)cc(=S)c2c1,45% (active)
4,Cc1ccc(C(=O)n2nc(C)c(S(=O)(=O)N3CCCCCC3)c2C)cc1,91%
5,CCOc1ccccc1N(CC)C(=O)Cn1ncc2c([nH]c3ccccc32)c1=O,46% (active)
6,Cc1cccc(N(C)S(=O)(=O)c2cc(-c3cnc(C4CC4)o3)ccc2C)c1,100%
7,COc1cccc(-c2nc(-c3ccc(-c4ccccc4)nc3OC)no2)c1,10% (active)
8,O=C(O)c1cccnc1SCc1cccc(Cl)c1,79%
9,COc1ccccc1-c1nnc(SCC(=O)OC(C)C)n1-c1ccccc1,92%
10,CCC(=O)Nc1nnc(S(=O)(=O)N2CCc3ccccc32)s1,76%
11,COc1ccccc1NC(=O)C1=C(C)NC2=C(C(=O)CCC2)C1c1cc2c(cc1Br)OCO2 (stereo not drawn),44% (active)
12,Cc1ccc(-c2cn3nc(N4CCCC(C(=O)NCc5ccc(F)cc5)C4)sc3n2)cc1 (stereo not drawn),86%
13,COc1cccc(C2CC(=O)N(c3ccc(F)cc3)C3=C2C(=O)OC3)c1OC (stereo not drawn),75%
14,CCN(CC)CCCNC(=O)C(=O)Nc1ccc2nc3n(c(=O)c2c1)CCCCC3,91%
15,CCOc1ccc(-n2c(SCC(=O)N3CCCCC3)nc3c([nH]c4ccccc43)c2=O)cc1,107%
16,CCOc1ccc(NC(=O)c2cc(S(=O)(=O)N3CCC(C)CC3)cn2C)cc1,112%
17,CC(C)(C)OC(=O)N1CCC(c2c(C(=O)O)cnn2-c2ccc(F)cc2F)CC1,87%
18,CCc1ccc(Nc2nc(N)nc(CSc3nc4ccccc4s3)n2)cc1,21% (active)
19,CCn1c(CN2CCOCC2)nc2cc(NC(=O)c3cc(OC)c(OC)c(OC)c3)ccc21,89%
20,Cc1ccc(-c2cc(C(F)F)n3ncc(C(=O)NCC4CCCO4)c3n2)cc1 (stereo not drawn),87%

row,Compound,survival
1,CCOC(=O)c1noc2ncnc(N3CCN(c4cccc(Cl)c4)CC3)c12,83%
2,Cc1ccc(CCNC(=O)CCCn2c(=O)c3ccccc3n(CC(=O)Nc3cc(Cl)ccc3C)c2=O)cc1,116%
3,O=C(CSc1c2c(nc3ccccc13)CCC2)Nc1ccc(F)cc1F,69%
4,COc1ccc(NC(=O)CSc2nc3ccccc3[nH]2)cc1,70%
5,COc1cccc(-c2nc(CSCC(=O)NCCc3ccc(Cl)cc3)c(C)o2)c1,-4% (active)
6,Cc1ccc2nc(-c3cccnc3)c(Nc3ccc(C(C)C)cc3)n2c1,94%
7,CC(C)c1cc(C(=O)NC(C)c2ccccc2)no1 (stereo not drawn),50%
8,O=C(c1cc(-c2ccccc2O)on1)N1CCCCC1,40% (active)
9,O=C(NCc1ccc2c(c1)CCN2C(=O)c1ccc(Cl)cc1)c1cccc(F)c1,61%
10,CC(CNC(=O)CN1C(=O)c2cccnc2Oc2ccc(Cl)cc21)c1ccccc1 (stereo not drawn),90%
11,CCc1nnc2c3ccccc3nc(Nc3cc(C)cc(C)c3)n12,26% (active)
12,O=C(Oc1ccc(F)cc1)c1nc(SCc2ccc(F)cc2)ncc1Cl,79%
13,CCOC(=O)CN1CCOCCN(CC(=O)OCC)CCOCC1,64%
14,CC1CCN(S(=O)(=O)c2ccccc2)CC1,104%
15,Cc1c(C(=O)NCCN(C)C)oc2c1-c1nn(Cc3ccccc3Cl)cc1CC2,110%
16,CN(C)c1ccc(CNS(=O)(=O)c2ccc3[nH]c4c(c3c2)CCCCC4)cc1,84%
17,O=C(Nc1ccc2nc(SCCOc3ccccc3)sc2c1)c1ccco1,99%
18,O=C(N=Nc1c(O)[nH]c2ccccc12)C1C2CCCCC21 (stereo not drawn),95%
19,COc1cc(C)c(Cl)cc1S(=O)(=O)NCCc1c(C)[nH]c2ccccc12,37% (active)
20,Fc1ccccc1Nc1ncnc2c1nc1n2CCCCC1,68%

row,Compound,survival
1,CCCn1c2ccccc2c2cnn(CC(=O)NCCCN3CCCCC3)c(=O)c21,94%
2,O=C(NCCCN1CCN(c2ccccc2F)CC1)c1nnc(Cc2ccc(Cl)cc2Cl)o1,80%
3,Cc1ccc(NC(=O)C2CCCN2S(=O)(=O)c2ccc3nc(-c4ccccc4)[nH]c3c2)cc1C (stereo not drawn),92%
4,CC(C)CCNC(=O)CN1C(=O)CSc2ccc(S(=O)(=O)N3CCC(C)CC3)cc21,72%
5,O=C(NCCS(=O)(=O)N1CCN(c2ccccc2F)CC1)c1cc(=O)c2ccccc2o1,71%
6,COc1ccccc1CNC(=O)CSc1nc2nc(C)c(Cc3ccccc3C)c(C)n2n1,118%
7,O=C(Cn1cc(SCc2c(F)cccc2Cl)c2ccccc21)N1CCCC1,74%
8,CCOC(=O)c1ccc(N2C(=O)c3n[nH]c(-c4ccco4)c3C2c2ccc(O)c(OC)c2)cc1 (stereo not drawn),118%
9,Cc1ccc(/C=C(\C#N)C(=O)NC2CCCCCC2)o1,92%
10,CCOC(=O)c1ccc(NC(=O)Cn2cc(C(=O)C3CC3)c3ccccc32)cc1,68%
11,CC(C)c1ccc(OC(=O)c2cc(-c3ccc4c(c3)OCCO4)on2)cc1,8% (active)
12,COC(=O)c1ccc2c(=O)n(CCCCCC(=O)NCCc3ccc(Cl)cc3)c(=O)[nH]c2c1,52% (active)
13,Nc1ccc2nc(SCCOc3ccccc3)sc2c1,88%
14,COc1ccc(NC(=O)c2cccn2-c2nnc(N3CCCCC3)s2)c(OC)c1,98%
15,COc1cccc(NC(=O)Cn2cnc3c(nc4n3CCCCC4)c2=O)c1,76%
16,CCC1Oc2ccc(C)cc2N(CC(=O)N(Cc2ccc3c(c2)OCO3)CC2CCCO2)C1=O (stereo not drawn),96%
17,COc1cccc(NC(=O)CN(C)S(=O)(=O)c2cccs2)c1,108%
18,O=C(CSc1nccn1Cc1ccc(F)cc1)Nc1nc2ccccc2s1,83%
